Experiment [1] can be described thus: antimalarial activity against Dd2 strain (AID 2302;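 active = growth inhibition above 50% at the single 2 µM test dose, taken to imply half-maximal potency below 2 µM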;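 note: 0% = DMSO untreated growth and 100% = chloroquine plus artemisinin killed control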). The conditions noted are these: P. falciparum Dd2 in RBCs, LDH growth readout, 72 h; at 2 µM; active compounds read high.
A short description of experiment [2]: HepG2 cytotoxicity, primary screen, cytotoxicity control for P. falciparum antimalarial project, cell-based, ATP luminescence (AID 2303;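 active = inhibition above 50%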;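 note: 0% = DMSO wells and 100% = digitonin-killed cells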). The note with it: HepG2 viability, 24-48 h, at 10 µM, active compounds read high.
Experiment [3] has as its target L-lactate dehydrogenase (Plasmodium falciparum (isolate CDC / Honduras)) (UniProt Q27743). As to the kind of experiment: PfLDH activity inhibition – cell lysate, 3D7 strain, counter-screen for P. falciparum growth inhibition project (AID 2304).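 Note: 0% = vehicle and 100% = reference inhibitor.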 The conditions noted are these: P. falciparum 3D7 crude extract, LDH APAD/NBT absorbance; at 2 µM; active compounds read high.
The nature of experiment [4]: inhibition of 3D7 malaria parasite growth – strain 3D7 (AID 2306).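 Note: 0% = DMSO wells and 100% = chloroquine plus artemisinin control wells.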 The note with it: P. falciparum 3D7 erythrocytic growth, LDH absorbance, 72 h; at 2 µM; active compounds read high.
Experiment [5] deals with Calcium-dependent protein kinase 1 (Plasmodium falciparum (isolate 3D7)) (UniProt P62344). Kind of experiment: PfCDPK1 kinase inhibitors, biochemical, TCAMS library (AID 1159585; cut-off not given, nearly all actives have IC50 up to about 0.98 µM;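 note: inhibitors leave more ATP so luminescence rises with inhibition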). The conditions noted are these: recombinant PfCDPK1, Kinase-Glo ATP depletion luminescence.
Chain of Calcium-dependent protein kinase 1 (Plasmodium falciparum (isolate 3D7)) (P62344 whole entry, looked up): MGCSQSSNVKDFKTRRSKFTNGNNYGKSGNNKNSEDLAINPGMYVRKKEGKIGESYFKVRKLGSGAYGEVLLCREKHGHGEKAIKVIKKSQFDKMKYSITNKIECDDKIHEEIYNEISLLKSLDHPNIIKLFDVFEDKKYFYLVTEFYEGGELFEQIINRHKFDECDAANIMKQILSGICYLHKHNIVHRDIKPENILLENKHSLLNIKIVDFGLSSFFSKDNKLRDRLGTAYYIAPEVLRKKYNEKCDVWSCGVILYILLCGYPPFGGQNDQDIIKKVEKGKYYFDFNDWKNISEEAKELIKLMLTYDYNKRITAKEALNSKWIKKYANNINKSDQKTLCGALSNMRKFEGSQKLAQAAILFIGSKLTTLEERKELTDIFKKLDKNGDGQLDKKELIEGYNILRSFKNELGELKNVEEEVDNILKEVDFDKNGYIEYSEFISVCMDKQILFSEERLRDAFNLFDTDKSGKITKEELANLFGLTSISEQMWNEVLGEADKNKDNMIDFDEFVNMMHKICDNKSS
Experiment [6] has as its target Plasmodium falciparum protein kinase 6 (PK6, PF3D7_1337100) (UniProt Q8IDW1). As to the kind of experiment: PfPK6 kinase inhibitors, biochemical, TCAMS library (AID 1159586). The conditions noted are these: recombinant PfPK6, Kinase-Glo ATP depletion luminescence. (In general: In Kinase-Glo more light means more ATP remaining.)
The target of experiment [7] is Protein kinase 7 (PK7), Plasmodium falciparum 3D7 (PF3D7_0213400) (UniProt Q7YTF7). Kind of experiment: inhibition of Plasmodium PK7 catalytic activity – biochemical, TCAMS antimalarial set, Kinase-Glo luminescence (AID 1159587). The note with it: recombinant PfPK7, Kinase-Glo ATP depletion luminescence.
Chain of Protein kinase 7 (PK7), Plasmodium falciparum 3D7 (PF3D7_0213400) (Q7YTF7 1-343): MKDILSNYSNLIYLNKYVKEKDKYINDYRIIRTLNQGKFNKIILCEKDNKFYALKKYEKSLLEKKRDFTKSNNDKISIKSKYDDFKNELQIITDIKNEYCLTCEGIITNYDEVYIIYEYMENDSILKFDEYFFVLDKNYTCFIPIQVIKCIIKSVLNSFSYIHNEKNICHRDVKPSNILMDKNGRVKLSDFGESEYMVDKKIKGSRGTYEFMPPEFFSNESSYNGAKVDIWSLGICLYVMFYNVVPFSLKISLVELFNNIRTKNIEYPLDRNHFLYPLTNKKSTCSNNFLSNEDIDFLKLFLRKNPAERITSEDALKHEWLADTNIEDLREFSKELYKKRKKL
In experiment [8] the target is Calcium-dependent protein kinase 4 (Plasmodium falciparum (isolate 3D7)) (UniProt Q8IBS5). Kind of experiment: PfCDPK4 kinase inhibitors, biochemical, TCAMS library (AID 1159588; cut-off not given, nearly all actives have IC50 up to about 0.91 µM). The note with it: recombinant PfCDPK4, Kinase-Glo ATP depletion luminescence.
Chain of Calcium-dependent protein kinase 4 (Plasmodium falciparum (isolate 3D7)) (Q8IBS5 whole entry, looked up): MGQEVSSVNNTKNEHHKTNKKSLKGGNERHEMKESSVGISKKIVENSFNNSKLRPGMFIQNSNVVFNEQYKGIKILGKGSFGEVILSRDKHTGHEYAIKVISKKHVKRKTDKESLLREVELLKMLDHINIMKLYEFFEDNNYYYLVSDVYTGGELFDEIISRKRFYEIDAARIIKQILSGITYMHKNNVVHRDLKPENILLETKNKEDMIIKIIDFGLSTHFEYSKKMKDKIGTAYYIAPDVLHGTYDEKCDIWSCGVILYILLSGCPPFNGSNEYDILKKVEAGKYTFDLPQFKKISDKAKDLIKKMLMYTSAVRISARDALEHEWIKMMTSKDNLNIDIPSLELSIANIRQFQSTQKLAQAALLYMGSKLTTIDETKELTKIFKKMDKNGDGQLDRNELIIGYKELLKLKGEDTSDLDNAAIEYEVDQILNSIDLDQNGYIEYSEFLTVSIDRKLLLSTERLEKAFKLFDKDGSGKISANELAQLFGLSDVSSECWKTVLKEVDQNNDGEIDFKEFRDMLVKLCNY

Unmarked numbers belong to inactive results. For some of these results: Potency and affinity values are given separately. Calls of active or inactive are those of the source. Unless noted, the rule behind the calls is not given here.

As a reminder, the inhibition is the relative decrease from the control value, in per cent.

Chain of Plasmodium falciparum protein kinase 6 (PK6, PF3D7_1337100) (Q8IDW1 1-305): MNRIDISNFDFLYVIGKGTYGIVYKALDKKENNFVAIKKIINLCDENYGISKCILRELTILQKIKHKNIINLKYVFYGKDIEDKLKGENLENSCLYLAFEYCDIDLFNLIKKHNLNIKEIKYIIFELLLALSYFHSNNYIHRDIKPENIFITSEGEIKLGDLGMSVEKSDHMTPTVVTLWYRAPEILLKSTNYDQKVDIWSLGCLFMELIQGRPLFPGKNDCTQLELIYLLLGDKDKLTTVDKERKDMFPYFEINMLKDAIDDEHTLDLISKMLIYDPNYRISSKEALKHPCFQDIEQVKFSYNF
Chain of L-lactate dehydrogenase (Plasmodium falciparum (isolate CDC / Honduras)) (Q27743 whole entry, looked up): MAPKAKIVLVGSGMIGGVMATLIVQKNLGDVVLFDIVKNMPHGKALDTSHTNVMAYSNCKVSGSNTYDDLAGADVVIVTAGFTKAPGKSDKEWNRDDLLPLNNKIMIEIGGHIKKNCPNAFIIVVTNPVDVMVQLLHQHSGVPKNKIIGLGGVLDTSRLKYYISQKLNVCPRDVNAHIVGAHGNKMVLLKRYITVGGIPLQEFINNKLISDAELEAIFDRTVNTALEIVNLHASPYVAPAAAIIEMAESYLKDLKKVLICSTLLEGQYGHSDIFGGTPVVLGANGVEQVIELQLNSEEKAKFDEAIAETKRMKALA

For `Cc1ccc(-n2nc3ccc(NC(=O)c4ccc([N+](=O)[O-])o4)cc3n2)cc1C`, the results for the growth inhibition in experiment [1] and in experiment [4] were 95% (active) and 94% (active), respectively. The results for the inhibition in experiment [2] and in experiment [3] were 20% and -3%, respectively. Also, the result in experiment [5], in experiment [6], in experiment [7] and in experiment [8] was inactive.
`O=C(Nc1cccc(C(F)(F)F)c1)c1cccc(S(=O)(=O)NCC2CCCN(Cc3ccccc3)C2)c1` (stereo not given): the growth inhibition is 3% in experiment [1] and 94% (active) in experiment [4]. Also, the inhibition in experiment [2] was 17%; in experiment [3], 2%. For the same molecule, the outcome in experiment [5], in experiment [6], in experiment [7] and in experiment [8] was inactive.
Take `CC(=O)Nc1ccc(CN2CCC(CNC(=O)c3cc(-c4cccc(C(F)(F)F)c4)cs3)C2)cc1` (stereo not given): the results for the growth inhibition in experiment [1] and in experiment [4] were 3% and 97% (active), respectively. In addition, the inhibition in experiment [2] was 24%; in experiment [3] it was 2%. Also, the result in experiment [5], in experiment [6], in experiment [7] and in experiment [8] was inactive.
For the molecule `NC(=NCCCc1ccccc1)c1cccc(C(N)=NCCCc2ccccc2)n1`, the growth inhibition in experiment [1] is -1%; in experiment [4], 98% (active). For the same molecule, the inhibition in experiment [2] is 44%; in experiment [3], -6%. In addition, the outcome in experiment [5], in experiment [6], in experiment [7] and in experiment [8] was inactive.
For the molecule `COc1cc(-c2nc3c4ccccc4c4ccccc4c3[nH]2)cc(OC)c1OC`, the growth inhibition in experiment [1] is 10%; in experiment [4], 90% (active). Moreover, the inhibition in experiment [2] is 4%; in experiment [3] it was 5%. Further, the result in experiment [5], in experiment [6], in experiment [7] and in experiment [8] was inactive.
`N[C@@H](CCNC1CCN(c2cccc(C(F)(F)F)c2)CC1)Cc1ccc(F)c(F)c1`: the growth inhibition is 69% (active) in experiment [1] and 101% (active) in experiment [4]. For the same molecule, the inhibition in experiment [2] is 100% (active); in experiment [3], -1%. For the same molecule, the outcome in experiment [5], in experiment [6], in experiment [7] and in experiment [8] was inactive.
`COc1ccccc1C(=O)N1CCN(Cc2cccs2)CC1`: the results for the growth inhibition in experiment [1] and in experiment [4] were 1% and 96% (active), respectively. Further, the figures for the inhibition in experiment [2] and in experiment [3] were 87% (active) and -1%, respectively. The outcome in experiment [5], in experiment [6], in experiment [7] and in experiment [8] was inactive.
On to `Cc1[nH]c(C)c(-c2ccc(CCc3ccc(C(F)(F)F)cc3)nc2)c(=O)c1Cl`, for which the growth inhibition in experiment [1] and in experiment [4] was 97% (active) each time. For the same molecule, the inhibition is 24% in experiment [2] and 2% in experiment [3]. Moreover, the outcome in experiment [5], in experiment [6], in experiment [7] and in experiment [8] was inactive.
Consider `O=C(Nc1ccc2c(c1)CCN2C1CCN(Cc2cccc(C(F)(F)F)c2)C1)c1ccco1` (stereo not given), for which the values for the growth inhibition in experiment [1] and in experiment [4] were 92% (active) and 95% (active), respectively. In addition, the inhibition is 4% in experiment [2] and -1% in experiment [3]. Besides, the result in experiment [5], in experiment [6], in experiment [7] and in experiment [8] was inactive.
With `Cc1cc(NC2CCCC2)nc(Nc2ccc(F)cc2)n1`, the results for the growth inhibition in experiment [1] and in experiment [4] were 74% (active) and 100% (active), respectively. Besides, the inhibition in experiment [2] is 22%; in experiment [3], -3%. Besides, the result in experiment [5], in experiment [6], in experiment [7] and in experiment [8] was inactive.
Regarding `COc1cc(Nc2nccc(N3CCC(NC(=O)Nc4ccc5c(c4)OCO5)C3)n2)cc(OC)c1OC` (stereo not given), the growth inhibition in experiment [1] was 74% (active); in experiment [4], 96% (active). Besides, the figures for the inhibition in experiment [2] and in experiment [3] were 9% and -1%, respectively. For the same molecule, the result in experiment [5], in experiment [6], in experiment [7] and in experiment [8] was inactive.
Consider `O=C(Nc1cc(C(F)(F)F)cc(C(F)(F)F)c1)N1CCC(CCN2CCC(c3c[nH]c4ccccc34)CC2)CC1`, for which the growth inhibition was 16% in experiment [1] and 91% (active) in experiment [4]. The results for the inhibition in experiment [2] and in experiment [3] were 17% and 6%, respectively. Besides, the result in experiment [5], in experiment [6], in experiment [7] and in experiment [8] was inactive.
On to `Oc1ccc(CCNc2nc(NCCCOc3cccc(-c4ccccc4)c3)nc(N3CCNCC3)n2)cc1`, for which the values for the growth inhibition in experiment [1] and in experiment [4] were 14% and 89% (active), respectively. The inhibition in experiment [2] was 40%; in experiment [3], -2%. Further, the outcome in experiment [5], in experiment [6], in experiment [7] and in experiment [8] was inactive.
As for `O=C(/C=C/c1ccc(Cl)c(Cl)c1)N1CCC(CN2CCC(Cc3cc4ccccc4[nH]3)CC2)CC1`, the figures for the growth inhibition in experiment [1] and in experiment [4] were 56% (active) and 96% (active), respectively. Also, the inhibition in experiment [2] is 49%; in experiment [3], -3%. In addition, the outcome in experiment [5], in experiment [6], in experiment [7] and in experiment [8] was inactive.
For `CO/C(=C\C=C\c1cc2cc(Cl)c(Cl)cc2[nH]1)C(=O)NCCCN1CCN(c2cccc(Cl)c2)CC1`, the growth inhibition in experiment [1] is 77% (active); in experiment [4] it was 100% (active). In addition, the inhibition in experiment [2] was 58% (active); in experiment [3], 3%. In addition, the result in experiment [5], in experiment [6], in experiment [7] and in experiment [8] was inactive.
`CCCCCCOc1ccc(C(=O)NCCC2CCN(CCCCCNC(=O)C=Cc3ccc(Cl)c(Cl)c3)CC2)cc1`: the growth inhibition is 10% in experiment [1] and 99% (active) in experiment [4]. Besides, the inhibition in experiment [2] was 13%; in experiment [3] it was 0%. Besides, the outcome in experiment [5], in experiment [6], in experiment [7] and in experiment [8] was inactive.
In the case of `COc1ccc2nccc(CCN3C[C@H](CNCc4ccc5c(n4)NC(=O)CS5)[C@H](O)C3)c2n1`, the growth inhibition in experiment [1] is 26%; in experiment [4], 86% (active). The inhibition is 4% in experiment [2] and -2% in experiment [3]. In addition, the result in experiment [5], in experiment [6], in experiment [7] and in experiment [8] was inactive.
As to `c1cc(CN2CCN(c3ccncc3)CC2)cc(-c2ccc(-c3nc4ccccc4[nH]3)s2)c1`, the growth inhibition in experiment [1] is 100% (active); in experiment [4], 102% (active). The figures for the inhibition in experiment [2] and in experiment [3] were 59% (active) and -2%, respectively. For the same molecule, the result in experiment [5], in experiment [6], in experiment [7] and in experiment [8] was inactive.
As to `O=C(N[C@H]1CCN(Cc2ccc(OCCN3CCCC3)c3ccccc23)C1)c1ccc(Cl)c(Cl)c1`, the figures for the growth inhibition in experiment [1] and in experiment [4] were 51% (active) and 100% (active), respectively. In addition, the inhibition in experiment [2] is 90% (active); in experiment [3] it was -1%. Further, the result in experiment [5], in experiment [6], in experiment [7] and in experiment [8] was inactive.
As to `CN1CCN(c2ccc(Nc3ccnc4ccc(-c5ccccc5)cc34)cc2)CC1`, the growth inhibition in experiment [1] and in experiment [4] was 101% (active) each time. The results for the inhibition in experiment [2] and in experiment [3] were 20% and -2%, respectively. The result in experiment [5], in experiment [6], in experiment [7] and in experiment [8] was inactive.

(Values after PubChem BioAssay.)
